Measured values published in PubChem BioAssay (EPA / NIEHS).
Where “and” joins values, the source holds several entries; their conditions need not be identical. Equal values may be shown once. Where a structure was tested more than once in an assay, its records may differ in their call. Calls of active or inactive are those of the source. Rule for the calls: active = hit-call score of the fitted dose curve at least 0.9, where 1 is the maximum; inactive = score below 0.9.

Columns and labels:
[1] = read-out: Macrophage colony-stimulating factor (MCSF), CSF1 (gene 1435); test: BSK_hDFCGF_MCSF: BioMAP Diversity Plus: hDFCGF Assay for Macrophage colony-stimulating factor (MCSF) Biomarker Activity (AID 2283060); conditions: primary human foreskin fibroblasts; actives raise or lower the signal
Outline: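 ELISA read-out of M-CSF in human dermal foreskin fibroblast cultures, 24 h after chemical dosing; gain or loss of signal fitted bidirectionally relative to DMSO baseline.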

[2] = BSK_hDFCGF_SRB: Viability Assessment in the BioMAP Diversity Plus: hDFCGF Assay (AID 2283061); conditions: primary human foreskin fibroblasts;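 note: cells exposed to compound for 24 h before the read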
Outline: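 Primary human foreskin fibroblasts; 24 h post-dose; fixed 10% TCA, stained 0.1% SRB, A560 read; total protein as overt cytotoxicity measure; curves fit bidirectionally vs DMSO control.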

[3] = read-out: Monokine induced gamma interferon (MIG), CXCL9 (gene 4283); test: BSK_hDFCGF_MIG: BioMAP Diversity Plus: hDFCGF Assay for Monokine induced gamma interferon (MIG) Biomarker Activity (AID 2283063); conditions: primary human foreskin fibroblasts; actives raise or lower the signal
Outline: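 Fibroblasts (human foreskin, primary) dosed, 24 h, MIG by ELISA; fit bidirectional vs DMSO.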

[4] = read-out: Matrix Metallopeptidase 1 (MMP1), MMP1 (gene 4312); test: BSK_hDFCGF_MMP1: BioMAP Diversity Plus: hDFCGF Assay for Matrix Metallopeptidase 1 (MMP1) Biomarker Activity (AID 2283064); conditions: primary human foreskin fibroblasts; actives raise or lower the signal
Outline: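 MMP1 levels quantified by ELISA 24 h after dosing human dermal fibroblast cultures, with parallel SRB total-protein staining for overt cytotoxicity. Data fitted in both directions against DMSO baseline.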

[5] = read-out: Plasminogen activator inhibitor-1 (PAI1), SERPINE1 (gene 5054); test: BSK_hDFCGF_PAI1: BioMAP Diversity Plus: hDFCGF Assay for Plasminogen activator inhibitor-1 (PAI1) Biomarker Activity (AID 2283066); conditions: primary human foreskin fibroblasts; actives raise or lower the signal
Outline: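 ELISA readout of PAI-1 from primary human skin fibroblast cultures, 24 h after compound addition. Gain or loss of signal was fitted bidirectionally against DMSO baseline.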

[6] = read-out: Intercellular Adhesion Molecule 1 (ICAM1), ICAM1 (gene 3383); test: BSK_KF3CT_ICAM1: BioMAP Diversity Plus: KF3CT Assay for Intercellular Adhesion Molecule 1 (ICAM1) Biomarker Activity (AID 2283067); conditions: primary human keratinocytes with fibroblasts; actives raise or lower the signal
Outline: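 ELISA readout of ICAM-1; KF3CT human skin co-culture (keratinocytes + foreskin fibroblasts), 24 h post-dose; gain/loss fit vs DMSO baseline.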

[7] = read-out: Interferon-gamma inducible Protein 10 (IP10), CXCL10 (gene 3627); test: BSK_KF3CT_IP10: BioMAP Diversity Plus: KF3CT Assay for Interferon-gamma inducible Protein 10 (IP10) Biomarker Activity (AID 2283068); conditions: primary human keratinocytes with fibroblasts; actives raise or lower the signal
Outline: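 Signal is secreted/surface IP-10 by ELISA in a human primary skin co-culture of keratinocytes and foreskin fibroblasts, taken 24 h post-dosing; DMSO served as negative control.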

[8] = BSK_KF3CT_SRB: Viability Assessment in the BioMAP Diversity Plus: KF3CT Assay (AID 2283069); conditions: primary human keratinocytes with fibroblasts;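 note: total protein by sulforhodamine B staining as a cytotoxicity measure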
Outline: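 Cytotoxicity was gauged by SRB staining (0.1% SRB, 10% TCA fixation, 560 nm) of parallel cultures at 24 h. The cells were primary human skin keratinocytes co-cultured with fibroblasts, and activity was fitted in both directions against DMSO.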

[9] = read-out: Interleukin-1 alpha (IL1a), IL1A (gene 3552); test: BSK_KF3CT_IL1a: BioMAP Diversity Plus: KF3CT Assay for Interleukin-1 alpha (IL1a) Biomarker Activity (AID 2283070); conditions: primary human keratinocytes with fibroblasts; actives raise or lower the signal
Outline: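 IL-1a was detected by ELISA 24 h after chemical treatment of a co-culture of human skin keratinocytes and foreskin fibroblasts. Gain or loss of signal was fitted against the DMSO baseline.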

[10] = read-out: TIMP metallopeptidase inhibitor 2 (TIMP2), TIMP2 (gene 7077); test: BSK_KF3CT_TIMP2: BioMAP Diversity Plus: KF3CT Assay for TIMP metallopeptidase inhibitor 2 (TIMP2) Biomarker Activity (AID 2283071); conditions: primary human keratinocytes with fibroblasts; actives raise or lower the signal
Outline: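 ELISA readout of TIMP-2 in keratinocyte plus foreskin fibroblast co-cultures (human skin primary cells), 24 h post-dose. Gain or loss of signal fitted relative to DMSO.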

[11] = read-out: Transforming growth factor beta 1 (TGFb1), TGFB1 (gene 7040); test: BSK_KF3CT_TGFb1: BioMAP Diversity Plus: KF3CT Assay for Transforming growth factor beta 1 (TGFb1) Biomarker Activity (AID 2283072); conditions: primary human keratinocytes with fibroblasts; actives raise or lower the signal
Outline: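 Read-out: ELISA for TGF-b1 in keratinocyte/foreskin fibroblast human skin co-culture, 24 h after dosing; bidirectional curve fit vs DMSO baseline; gain or loss of signal scored.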

[12] = read-out: C-C motif chemokine 2 (Homo sapiens) (UniProt P13500); test: BSK_KF3CT_MCP1: BioMAP Diversity Plus: KF3CT Assay for Monocyte Chemoattractant Protein 1 (MCP1/CCL2) Biomarker Activity (AID 2283073); conditions: primary human keratinocytes with fibroblasts; actives raise or lower the signal
Outline: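 KF3CT skin co-culture (keratinocytes/foreskin fibroblasts), 24 h post-dose; MCP-1 by ELISA; gain/loss of signal fit bidirectionally vs DMSO baseline.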

[13] = read-out: Matrix Metallopeptidase 9 (MMP9), MMP9 (gene 4318); test: BSK_KF3CT_MMP9: BioMAP Diversity Plus: KF3CT Assay for Matrix Metallopeptidase 9 (MMP9) Biomarker Activity (AID 2283074); conditions: primary human keratinocytes with fibroblasts; actives raise or lower the signal;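 for AC50: MMP9 protein level quantified by ELISA in the co-culture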
Outline: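 MMP-9 quantified by ELISA after 24 h chemical treatment of primary human skin keratinocyte/fibroblast co-cultures; gain or loss fitted against DMSO, with parallel SRB staining (0.1% SRB, 560 nm) for overt cytotoxicity.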

[14] = read-out: urokinase plasminogen activator (uPA), PLAU (gene 5328); test: BSK_KF3CT_uPA: BioMAP Diversity Plus: KF3CT Assay for urokinase plasminogen activator (uPA) Biomarker Activity (AID 2283075); conditions: primary human keratinocytes with fibroblasts; actives raise or lower the signal
Outline: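 ELISA read-out of uPA 24 h after dosing human skin keratinocytes co-cultured with foreskin fibroblasts. Signal change fitted both ways relative to DMSO; sulforhodamine B on parallel cultures marks overt cytotoxicity.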

[15] = read-out: CD40, CD40 (gene 958); test: BSK_LPS_CD40: BioMAP Diversity Plus: LPS Assay for CD40 Biomarker Activity (AID 2283076); conditions: primary human HUVEC with PBMC; actives raise or lower the signal
Outline: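 ELISA readout of CD40 in HUVEC/PBMC co-culture (BSK_LPS system), 24 h post-dosing; bidirectional curve fit, DMSO baseline; parallel SRB total-protein staining for cytotoxicity.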

[16] = read-out: Interleukin-8 (IL8), CXCL8 (gene 3576); test: BSK_LPS_IL8: BioMAP Diversity Plus: LPS Assay for Interleukin-8 (IL8) Biomarker Activity (AID 2283078); conditions: primary human HUVEC with PBMC; actives raise or lower the signal
Outline: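 HUVEC + PBMC co-culture, LPS-activated; test chemicals dosed, IL-8 read by ELISA at 24 h. Bidirectional curve fit vs DMSO baseline (gain or loss of signal).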

[17] = BSK_LPS_SRB: Viability Assessment in the BioMAP Diversity Plus: LPS Assay (AID 2283079); conditions: primary human HUVEC with PBMC;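 note: total protein by sulforhodamine B absorbance as a cytotoxicity measure; measured one day after compound addition; fitted in both directions against DMSO so loss or gain of signal counts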
Outline: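 HUVEC + PBMC co-culture, LPS-stimulated; compound 24 h. 10% TCA fix, 0.1% SRB stain, A560. Bidirectional fit vs DMSO.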

[18] = read-out: TIMP metallopeptidase inhibitor 1 (TIMP1), TIMP1 (gene 7076); test: BSK_hDFCGF_TIMP1: BioMAP Diversity Plus: hDFCGF Assay for TIMP metallopeptidase inhibitor 1 (TIMP1) Biomarker Activity (AID 2283062); conditions: primary human foreskin fibroblasts; actives raise or lower the signal
Outline: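 ELISA readout of TIMP-1 from human dermal foreskin fibroblast cultures 24 h post-dosing. Curves were fitted in both directions against DMSO baseline, with SRB total-protein staining in parallel cultures as a cytotoxicity check.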

[19] = read-out: Vascular cell adhesion molecule 1 (VCAM1), VCAM1 (gene 7412); test: BSK_hDFCGF_VCAM1: BioMAP Diversity Plus: hDFCGF Assay for Vascular cell adhesion molecule 1 (VCAM1) Biomarker Activity (AID 2283065); conditions: primary human foreskin fibroblasts; actives raise or lower the signal;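 for AC50: VCAM-1 protein level quantified by ELISA after 24 h chemical exposure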
Outline: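 ELISA read-out of VCAM-1 on human skin fibroblasts, 24 h post-dose; gain or loss of signal fitted bidirectionally against DMSO baseline.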

[20] = read-out: E-selectin (Homo sapiens) (UniProt P16581); test: BSK_LPS_Eselectin: BioMAP Diversity Plus: LPS Assay for Eselectin Biomarker Activity (AID 2283077); conditions: primary human HUVEC with PBMC; actives raise or lower the signal
Outline: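 ELISA readout of E-selectin, 24 h post-dose, HUVEC + PBMC co-culture (LPS system). Gain or loss of signal vs DMSO baseline, bidirectional fit.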

Measured: AC50

E-selectin (Homo sapiens), sequence (P16581 whole entry, looked up): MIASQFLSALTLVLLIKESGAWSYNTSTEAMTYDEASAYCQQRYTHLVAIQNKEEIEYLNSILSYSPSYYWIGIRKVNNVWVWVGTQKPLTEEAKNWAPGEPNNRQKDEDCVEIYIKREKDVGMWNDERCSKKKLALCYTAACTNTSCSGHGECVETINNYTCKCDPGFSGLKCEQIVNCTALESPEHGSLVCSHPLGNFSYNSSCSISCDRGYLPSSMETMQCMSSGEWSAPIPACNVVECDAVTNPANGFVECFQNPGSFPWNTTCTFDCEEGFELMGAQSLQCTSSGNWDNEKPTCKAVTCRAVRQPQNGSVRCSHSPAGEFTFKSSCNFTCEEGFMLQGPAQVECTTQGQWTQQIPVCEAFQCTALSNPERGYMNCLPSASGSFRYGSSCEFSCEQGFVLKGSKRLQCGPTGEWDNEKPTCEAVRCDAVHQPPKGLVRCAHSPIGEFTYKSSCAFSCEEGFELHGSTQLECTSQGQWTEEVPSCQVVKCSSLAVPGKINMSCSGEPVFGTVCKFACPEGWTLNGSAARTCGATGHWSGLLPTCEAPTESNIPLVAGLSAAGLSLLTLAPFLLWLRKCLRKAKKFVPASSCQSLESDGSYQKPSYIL

CS(C)(=O)=O
not listed: [18] | [19] | [20]
inactive: all other assays above

CCCCCCCCCCCCCCCC[N+](C)(C)Cc1ccccc1
active: [1] 1.97 µM | [2] 5.13 µM | [18] 1.71 µM | [3] 3.62 µM | [4] 4.17 µM | [19] 1.91 µM | [5] 1.52 µM | [6] 6.06 µM | [7] 3.64 µM | [8] 5.1 µM | [9] 3.72 µM | [10] 1.9 µM | [11] 1.02 µM | [12] 3.15 µM | [13] 1.76 µM | [14] 2.39 µM | [15] 13 µM | [16] 5.25 µM | [17] 5.2 µM

O=S(=O)(OCC(F)F)C(F)(F)F
inactive: [1] | [2] | [18] | [3] | [4] | [19] | [5] | [6] | [7] | [8] | [9] | [10] | [12] | [13] | [14] | [15] | [16] | [17]
active: [5] 1.42 µM

CCCCCCC(C)OC(=O)CCCCC(=O)OC(C)CCCCCC (configuration not stated)
not listed: [18] | [20]
inactive: all other assays above

CCCCC(CC)COP(=O)(O)OCC(CC)CCCC (configuration not stated)
inactive: [3] | [6] | [8] | [9] | [14] | [15] | [16] | [17]
active: [1] 33.9 µM and 31.3 µM | [2] 30.6 µM and 29.9 µM | [3] 31.6 µM | [4] 12 µM and 13.7 µM | [19] 37.6 µM and 32 µM | [5] 27.5 µM and 33.5 µM | [7] 26.5 µM and 27.2 µM | [10] 25.5 µM and 28.3 µM | [12] 31.2 µM and 20 µM | [13] 29.5 µM and 36.8 µM

O=C(O)C(F)(F)C(F)(F)C(F)(F)C(F)(F)C(F)(F)C(F)(F)C(F)(F)C(F)(F)C(F)(F)C(F)F
inactive: [1] | [4] | [6] | [10] | [20] | [16]
active: [1] 11 µM | [3] 9.87 µM and 5.95 µM | [19] 15.3 µM and 5.95 µM | [5] 45.6 µM and 46 µM | [7] 27.6 µM and 23.7 µM | [8] 52.4 µM and 49.3 µM | [9] 48.7 µM and 46.1 µM | [10] 42.2 µM | [12] 30 µM and 11.4 µM | [13] 16.2 µM and 12.5 µM | [14] 47.5 µM and 54.1 µM | [15] 24.9 µM and 41.6 µM | [20] 58.3 µM | [16] 55 µM | [17] 46.9 µM and 55 µM
